# In PubChem BioAssay (EPA / NIEHS):
# Calls of active or inactive are those of the source. The calls were made as follows: active = hit-call score of the fitted dose curve at least 0.9, where 1 is the maximum; inactive = score below 0.9.
# Test: CEETOX_H295R_ESTRADIOL: CeeTox H295R High-throughput Steroidogenesis Assay for Estradiol (AID 2283440);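 also: estradiol secreted into medium quantified by LC-MS/MS after dansyl derivatisation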
# Details: actives raise or lower the signal
# Description: CEETOX_H295R is a cell-based, multiplexed-readout assay that uses H295R, a human adrenal gland cell line, with measurements taken at 48 hours after chemical dosing in a 96-well plate.CEETOX_H295R_ESTRADIOL is one of 23 assay component(s) measured or calculated from the CEETOX_H295R assay. It is designed to make measurements of hormone induction, a form of inducible reporter, as detected with absorbance signals by HPLC-MS-MS technology.Data from the assay component CEETOX_H295R_ESTRADIOL was analyzed into 1 assay endpoint. This assay endpoint, CEETOX_H295R_ESTRADIOL, was analyzed with bidirectional fitting relative to DMSO as the negative control and baseline of activity. […] To generalize the intended target to other relatable targets, this assay endpoint is annotated to the steroid hormone intended target family, where the subfamily is estrogens.
# Cell culture and media preparation procedures were conducted in accordance with OECD Test No. 456 guidelines, with minor modifications. H295R cells (ATCC CRL-2128) were expanded for 5 passages and frozen in batches in liquid nitrogen. Prior to the steroidogenesis assay, H295R cells were thawed and passed at least 4 times. The maximum passage was 10. Cells were maintained in a 1:1 mixture of DMEM/F12 supplemented with 5ml/L ITS+ Premix (BD Bioscience) and 12.5 ml/L Nu-Serum (BD Bioscience). After seeding cells into 96-well plates at 50-60% confluency, cells were allowed to adhere overnight. Prior to chemical testing, culture medium was replaced with 175 uL medium containing 10 uM forskolin to stimulate steroidogenesis for 48 hours. Following prestimulation, forskolin medium was replaced with medium containing test chemical solubilized in DMSO (ensuring a final concentration of 0.1% DMSO). Test chemicals were incubated for 48 hours, then the medium was removed and split into 2 vials containing approximately 75uL each, and stored at -80 C prior to hormone analysis. For steroid quantification, media samples were shipped to OpAns, LLC (Durham, NC) on dry ice, and samples were thawed to room temperature prior to liquid-liquid extraction. Steroid hormones were extracted from media samples using methyl tertbutyl ether (MTBE). An extra derivatization with dansyl chloride was included for estrogen (estrone and estradiol) detection only. Steroid hormones were separated by HPLC, eluted using a reverse phase C18 gradient with electrospray positive ionization, followed by quantification by tandem mass spectrometry (MS/MS). Data were acquired on a MassHunter Workstation Acquisition version B03.01 (Agilent Technologies, Inc.) and processed using MassHunter Quantitative Analysis for QQQ. Accuracy was determined for each hormone analyte from 3 standards to determine upper and lower limits of quantification (ULOQ and LLOQ, respectively) using a 7-point standard curve. Precision and accuracy of the extraction and quantification methods were calculated as the percent relative standard deviation (%RSD) of the spiked standards and percent spiked standard recovered, respectively. […] Test medium was removed following chemical exposure, and cell viability was evaluated in the same wells by MTT. MTT procedures were as follows: after removal of test medium, 500 uL of 0.5 mg/ml of 3-[4,5-dimethylthiazol-2-y]2,5-diphenyltetrazoliumbromide solution was added to the cells. Following a 4-hour incubation at 37 C and 5% CO2 to allow formazan-crystal formation, the MTT solution was removed and blue formazan salt crystals were solubilized using 500uL anhydrous isopropanol with shaking for 20 minutes. Absorbance was read at 570 and 650nm using a Packard Fusion microplate reader. Background correction of absorbance units was used to determine percent change relative to controls. […] When a test chemical reduced cell viability to 20% - 70%, the test chemical was diluted 10-fold and re-evaluated, but if cell viability was <20%, then the test chemical was diluted 100-fold and re-evaluated. […]
SMILES,outcome,AC50
COC(=O)c1ccc(O)cc1,inactive,–
Nc1ccccc1N,inactive,–
Oc1ccc2c(c1)OC[C@@H](N1CCC(O)(c3ccc(F)cc3)CC1)[C@H]2O,inactive,–
Oc1ccc2ccccc2c1N=Nc1ccccc1,–,10.7 µM (active)
C[C@]12C=CC(=O)C=C1CC[C@@H]1[C@@H]2C(=O)C[C@@]2(C)[C@H]1CC[C@]2(O)C(=O)CO,inactive,–
Cc1nc(-c2ccc3c(c2)CCN(CCC2CCC(NC(=O)/C=C/c4ccc(F)cc4)CC2)CC3)no1 (stereo not given),inactive,–
Cc1cccc(Nc2cc(Cl)nc(SCC(=O)O)n2)c1C,inactive,–
CN1CCN(Cc2cc(-c3ccc4[nH]c(=O)oc4c3)co2)[C@@H](c2ccc(F)cc2)C1,inactive,–
Cc1c(C(=O)O)c(O)cc2c1C(=O)c1c(O)c([C@@H]3O[C@H](CO)[C@@H](O)[C@H](O)[C@H]3O)c(O)c(O)c1C2=O,inactive,–
c1cc(-c2ccncc2)ccn1,inactive,–
